Bioassay records from PubChem BioAssay.
An excerpt weighted towards active compounds, which were near 6.2% of everything screened.
Gal4-VP16 FLuc: VP16 counterscreen qHTS for inhibitors of ROR gamma transcriptional activity. Potency, µM (highest dose often 53.6 µM), inactives show at the top dose activity, negative = inhibition, usual class: inhibitors. Drosophila S2 Gal4-VP16 UAS-luciferase, luminescence, 20 h. 310,000 compounds, 3.5% hits. AID 2546, 2010;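 note: Gal4-VP16 expression switched on by copper sulfate through the metallothionein promoter; nearly all actives have a fitted effect of over 50% in size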
RORg inh: qHTS for inhibitors of ROR gamma transcriptional activity; Nuclear receptor ROR-gamma (Mus musculus), P51450; Potency, µM (top dose mostly 53.6 µM), for the others: at the top dose activity change, negative = inhibition, usual class: inhibitors; 310,000 compounds, 5.4% hits; Drosophila S2 Gal4-RORgamma UAS-luciferase reporter, 20 h; note: nearly all actives have a fitted effect of over 60% in size
Target sequence (P51450 whole entry, looked up, the tested form may be a part): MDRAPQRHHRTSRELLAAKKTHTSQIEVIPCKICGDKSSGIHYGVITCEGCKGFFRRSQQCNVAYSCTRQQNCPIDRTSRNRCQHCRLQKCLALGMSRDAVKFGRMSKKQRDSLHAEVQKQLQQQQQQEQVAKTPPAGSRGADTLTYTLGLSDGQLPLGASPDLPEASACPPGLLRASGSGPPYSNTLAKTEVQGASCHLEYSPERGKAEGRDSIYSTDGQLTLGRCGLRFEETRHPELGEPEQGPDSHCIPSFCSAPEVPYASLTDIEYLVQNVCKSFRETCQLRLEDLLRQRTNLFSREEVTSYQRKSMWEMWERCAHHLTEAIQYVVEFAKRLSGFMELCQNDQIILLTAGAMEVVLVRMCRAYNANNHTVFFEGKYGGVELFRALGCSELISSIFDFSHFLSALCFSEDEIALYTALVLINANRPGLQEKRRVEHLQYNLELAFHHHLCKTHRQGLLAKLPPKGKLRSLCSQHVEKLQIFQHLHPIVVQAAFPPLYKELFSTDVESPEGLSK
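Drosophila S2 cells stably expressing Gal4-DBD/mouse RORγ fusion under metallothionein promoter plus UAS-luciferase; compound 1 h, then 700 uM CuSO4 induction for 20 h at ambient temperature; inhibition read as reduced luminescence.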
KinaseGlo FLuc: Counterscreen for Luciferase (Kinase-Glo TM) Inhibition. Luciferin 4-monooxygenase (Photuris pensylvanica), Q27757. Kinase-Glo luciferase, ATP luminescence, 8 min. Potency, µM (series often up to 38.3 µM), for the others: at the top dose activity change, negative = inhibition, usual class: inhibitors. 200,000 compounds, 0.28% hits. AID 1379, 2008; note: nearly all actives have a fitted effect of over 60% in size
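Substrate mix (final 50 mM imidazole pH 7.2, 50 mM KCl, 7 mM MgCl2, 10 uM ATP, 0.01% Tween 20, 0.05% BSA) plus pin-tool compound, then Kinase-Glo detection mix; 8 min ambient, luminescence read.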
* = called active by the depositor; ? = inconclusive; nt = no result shown; [ ] = dose if it differs, or a comment. Calls come from the whole dose curve; as a rule, active = well fitted curve in the direction sought with a large enough effect; inconclusive = small, poorly fitted or top-dose-only effect, or another doubt; inactive = no such curve, though single readings can be large; an effect the other way counts as inactive or inconclusive. % is set by controls: 0 for no effect and ±100 for the full control effect; potency is the fitted concentration of half-maximal effect.

SMILES	Gal4-VP16 FLuc	RORg inh	KinaseGlo FLuc
COc1ccc(-c2cc(-c3cc(F)ccc3O)[nH]n2)cc1OC	?	-89%	-5%
Cc1ccc(S(=O)(=O)Nc2ccc3c(c2)n(C)c(=O)n3C)cc1	?	35%	nt
O=C(Cc1ccc(Cl)cc1)NN1C(=O)c2ccccc2C1=O	3%	-6%	2%
CCOc1cc(C=C2C(=O)c3ccccc3C2=O)ccc1OCC(=O)Nc1ccc(C)cc1	-3%	-25%	nt
O=C(N/N=C/c1cc(Br)c(Br)o1)c1cc2ccccc2o1	6.3µM*	5µM*	nt
c1csc(-c2ccc3ccccc3n2)c1	18%	-8%	-9%
Cc1[nH]c2ccccc2c1C(C[N+](=O)[O-])c1ccco1 (stereo unspecified)	-8%	-1%	1%
CCc1c(C)nn(C(=O)/C(C#N)=C\N(C)C)c1C	1%	1%	0%
c1ccc2c(c1)NCC1CCCN21 (stereo unspecified)	-6%	0%	nt
COc1cccc(/C=N/NC(=S)Nc2cccc(C(=O)O)c2)c1O	-22%	?	0%
O=C(/C=C/c1ccco1)NCC1OCCc2ccccc21 (stereo unspecified)	-12%	33%	nt
Cc1ccc(C(=O)CC(=O)c2ccc(C)cc2O)cc1	?	8.9µM*	nt
O=C1C2C3C=CC(CO)(O3)C2C(=O)N1c1ccc(-c2ccccc2)cc1 (stereo unspecified)	10µM*	6.3µM*	-1%
CC(C)NS(=O)(=O)c1ccc(NC(=O)NC2CCCCC2)cc1	1%	43%	-2%
CCC(C)c1ccc(NC(=S)NCCn2cc(Br)cn2)cc1 (stereo unspecified)	11µM*	2.2µM*	-3%
COCCN(C(=S)Nc1cc(C)cc(C)c1)C(C)c1ccco1 (stereo unspecified)	4%[10 µM]	8.9µM*	-2%
CNC[C@H](CC1CCCCC1)NC[C@H](Cc1ccccc1)NCCC12CC3CC(CC(C3)C1)C2	?	20µM*	nt
CN(C(=O)CSc1nc2ccccc2n1CCc1ccccc1)C1CCS(=O)(=O)C1 (stereo unspecified)	?	16µM*	-2%
CNC(=S)N/N=C/c1c(C)nn(-c2ccccc2)c1Cl	0.89µM*	?	-3%
COc1c(O)cc2c(c1O)[C@@H]1O[C@H](CO)[C@@H](O)[C@H](O)[C@H]1OC2=O	-11%	-13%	nt
CN1CCN(CC(=O)N/N=C\c2c[nH]c3ccccc23)CC1	22µM*	?	3%
O=C(Nn1c(C2CCC2)nc2ccccc2c1=O)c1cccs1	-12%	16%	3%
O=C1C2C3c4ccccc4C(c4ccccc43)[C@@H]2C(=O)N1c1ccccn1 (stereo partly specified)	-4%	-13%	nt
O=C(Nc1ncnc2sc3c(c12)CCCCC3)c1ccccc1	20µM*	11µM*	-3%
COc1ncc2nc(-c3cccs3)c(=O)n(C)c2n1	4%	-31%	nt
SMILES	Gal4-VP16 FLuc	RORg inh	KinaseGlo FLuc
C=CC[C@@H]1C=C[C@H](O/N=C\[C@@H](C)[C@H](OCc2ccccc2)C(C)C)[C@H](CO)O1	-1%[10 µM]	-14%[10 µM]	nt
COC(=O)C1=C(C)N(Cc2ccccc2)c2c(C(=O)OC)c(C(=O)OC)c(C(=O)OC)c(=O)n2C1c1ccccc1 (stereo unspecified)	6%[10 µM]	-13%[10 µM]	nt
Cc1cccc(Nc2ncnc(N)c2[N+](=O)[O-])n1	0%	-13%	-1%
CCCOc1ccc(-c2c(C(=O)N/N=C/c3ccccc3OCC)nnn2-c2nonc2N)cc1	-2%	-21%	nt
C/C(=N\OCC(=O)N/N=C/c1ccccc1)c1cccs1	8%	22%	-3%
COc1ccc(S(=O)(=O)N2CCOC2CNC(=O)C(=O)NCC(C)C)cc1OC (stereo unspecified)	-9%	36%	nt
Cc1ccc(-n2cc(-c3ccccc3)c3c(N4CCOCC4)ncnc32)cc1	1%	0%	0%
O=C(c1ccccc1)c1ccccc1N1C(=O)C=CC1=O	7.1µM*	5µM*	nt
Cc1ccc(-n2c(-c3ccccc3)cc(=O)nc2C)cc1	1%	4%	-1%
COc1ccc(OC)c(N/C(=N/C(=S)Nc2ccccc2)Nc2nc(C)cc(C)n2)c1	0.71µM*	?	nt
COc1cccc(C(=O)C2CCCN(C(=O)c3cccc(C#CC(C)(C)O)c3)C2)c1 (stereo unspecified)	7%	29%	-2%
Cn1c(=O)c2c([nH]c(=S)n2Cc2ccc(Cl)cc2)n(C)c1=O	?	13µM*	nt
O=C(Nc1ccon1)c1cc2ccccc2oc1=O	-15%	-45%	-15%
O=C(NNC1=NCCC1)c1ccc(Br)cc1	6.3µM*	5.6µM*	8%
COCC(C)NC(=S)NCCc1ccc(Cl)cc1Cl (stereo unspecified)	3.5µM*	1µM*	-2%
O=C(/C=C/c1ccco1)NCc1ccccn1	2%	4.5µM*	0%
